# Cycloheximide cs = counter-screen for Shiga toxin inhibitors: cycloheximide protein synthesis inhibition | max response, % | 300,000 compounds, 12% hits | cell reporter, cycloheximide protein synthesis inhibition counterscreen; in the data active means max response mostly above about 13%, no sharp cut-off; inactive means mostly below about 14%; further: read at 38.3 µM for the half of the compounds with a filed dose; 0% is about no effect
# Pf growth 96h = P. falciparum growth inhibition at 96 hour, primary screen for plastid delayed-death inhibitors. AID 504834. 320,000 compounds, 6.9% hits. P. falciparum luciferase reporter growth, 96 h. Potency, µM (series often up to 28.7 µM), for inactives: top-dose activity change, negative = inhibition, hits mostly inhibitors; further: potency means the concentration at half of the fitted maximal effect; on the % scale 0 is the no-effect control and ±100 the full control effect
#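 Parasite growth measured via integrated firefly luciferase reporter in P. falciparum. Infected erythrocytes at 2% hematocrit, 0.05% parasitemia final were treated 96 hours at 37 C under 5% CO2, and luminescence was read.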
# FBPA Giardia inh = blocks Giardia fructose-bisphosphate aldolase activity | A8B2U2 | purified Giardia FBPA | Potency, µM (series often up to 59.6 µM), for inactives: at the top dose activity, negative = inhibition, hits mostly inhibitors | 290,000 compounds, 0.71% hits | AID 2451; further: potency means the concentration at half of the fitted maximal effect; on the % scale 0 is the no-effect control and ±100 the full control effect; nearly all actives have a fitted effect of over 55% in size
# Target sequence (A8B2U2 whole entry, looked up): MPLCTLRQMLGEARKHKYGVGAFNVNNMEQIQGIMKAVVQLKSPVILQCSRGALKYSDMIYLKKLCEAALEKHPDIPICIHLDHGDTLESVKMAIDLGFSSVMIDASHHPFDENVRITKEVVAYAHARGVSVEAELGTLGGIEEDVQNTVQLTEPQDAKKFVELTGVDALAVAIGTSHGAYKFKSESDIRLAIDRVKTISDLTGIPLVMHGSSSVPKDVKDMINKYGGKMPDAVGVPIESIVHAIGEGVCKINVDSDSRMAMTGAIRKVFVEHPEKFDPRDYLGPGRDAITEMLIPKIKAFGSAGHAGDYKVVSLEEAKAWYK
#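 40 nM FBPA preincubated 10 min at RT with compound (up to 57.5 uM final), then substrate plus GAPDH/TPI/NAD/arsenate coupling and diaphorase/resazurin added. Fluorescence read after 20 min at RT, 525/598 nm.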
# NS1 function inh = inhibitors of influenza NS1 protein function. Potency, µM (titrated, usually from 46.1 µM), for inactives: top-dose activity, positive = more growth. 270,000 compounds, 0.4% hits; calls by dose curve; further: potency means the concentration at half of the fitted maximal effect; actives are rising curves; nearly all actives have a fitted effect of over 50% in size
#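 Read-out: OD600 growth recovery of NS1-expressing budding yeast. Cells grown overnight at 30C in -URA glucose medium, washed, resuspended and diluted 1:100 in 2% galactose assay medium, pH 6.0. Same strain lacking NS1 served as positive control.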
# Pf growth 48h = inhibits P. falciparum growth in the first generation, 48 h. P. falciparum luciferase growth in erythrocytes, 48 h. Potency, µM (top dose mostly 28.7 µM), inactives show top-dose activity change, negative = inhibition, actives largely listed as inhibitors. 310,000 compounds, 5.9% hits. AID 504832; further: potency means the concentration at half of the fitted maximal effect; on the % scale 0 is the no-effect control and ±100 the full control effect
#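 Cell-based growth assay: transgenic P. falciparum expressing firefly luciferase, cultured in red cells within RPMI 1640 containing 0.5% w/v Albumax, 24 mM bicarbonate and gentamycin. A drop in luciferase activity indicates inhibition.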
# Shiga toxin inh = blocks Shiga toxin action in Vero cells; inhibition, % at 38.7 µM; 290,000 compounds, 9.2% hits; Vero cells, Shiga toxin protein synthesis inhibition reporter; in the data active means inhibition mostly above about 28%, no sharp cut-off; inactive means mostly below about 43%; further: 0% is about no effect
# * = called active by the depositor; ? = inconclusive; / = not tested or not shown; [ ] = another dose, or the depositor's remark. An excerpt weighted towards active compounds, which were near 21% of everything screened. Unless noted, the call rests on the fitted dose curve; in most records, active means well fitted curve in the direction sought with a large enough effect; inconclusive means small, poorly fitted or top-dose-only effect, or another doubt; inactive means no such curve, though single readings can be large; an effect the other way counts as inactive or inconclusive.
SMILES,Cycloheximide cs,Pf growth 96h,FBPA Giardia inh,NS1 function inh,Pf growth 48h,Shiga toxin inh
CCOc1ccccc1-n1c(SCC(=O)NC2CCCC2)nnc1-c1ccoc1C,-1.8,?,13.3%,-5.3%,?,1.2
O=C(c1cccc(F)c1)N1CCC[C@@]2(CCN(c3ccncc3)C2)C1,/,/,7.3%,/,/,/
COC(=O)[C@]1(C)N[C@H](c2ccc(-c3ccc(F)cc3)cc2)[C@@H]2C(=O)N(C)C(=O)[C@@H]21,/,-2.4%,/,/,?,/
O=C(NN=C(Cc1ccccc1)Cc1ccccc1)c1ccncc1,8.0*,?,-13.2%,-1.8%,13.1%,20.9
CC1(C)CC(=O)c2c(-c3cccs3)n[nH]c2C1,18.3*,26.8%,3.9%,-33.0%,33.9%,89.5*
CCOC(=O)c1ccc(NC(=O)c2cccc3c2C(=O)N(CC2CCCO2)C3)cc1 (stereo not given),-0.6,?,-20.5%,-24.0%,?,4.3
CCCC(=O)N/C(N)=N/c1nc(C)c2ccccc2n1,16.5*,1.85µM*,-12.8%,-5.0%,?,18.3
Cc1cc(OCc2cc(C(=O)NC(C)c3c(C)nn(C)c3C)no2)cc(C)c1Cl (stereo not given),41.0*,?,/,-14.6%,-21.5%,111.3*
CCc1ccc(-c2cc(C(=O)NCc3ccccn3)c3ccccc3n2)cc1,64.2*,?,-8.9%,-13.1%,33.7%,91.5*
COc1ccc(NC(=O)C2CCCCN2S(=O)(=O)c2ccc(F)cc2)cc1 (stereo not given),4.5,0.586µM*,-17.0%,-11.2%,-11.8%,7.1
COc1ccc(CC(=O)Nc2ccc(C)c(S(=O)(=O)N3CCCCCC3)c2)cc1,/,7.5%,/,/,?,/
CC(C)(C)C(=O)Cn1ncc(NC2CC2)c(Br)c1=O,12.6*,17.5%,-3.5%,13.6%,22.0%,14.3
O=[N+]([O-])c1ccc(Sc2cccc3cccnc23)c([N+](=O)[O-])c1,19.1*,/,?,-47.0%,-10.0%,12.6
COCCCNC(=O)CCCN1C(=O)c2cccnc2Sc2ccccc21,6.8,-26.0%,8.8%,3.1%,-15.3%,-1.7
Cc1ccc(C)c(OCCCCCn2ccnc2)c1,5.4,11.7µM*,1.9%,1.0%,14.7µM*,9.4
O=C(N/N=C/c1ccc(N2CCOCC2)cc1)C1COc2ccccc2O1 (stereo not given),14.9,24.2%,2.3%,-13.2%,-1.0%,-5.2
CN(Cc1ccccc1)S(=O)(=O)c1ccccc1[N+](=O)[O-],3.8,?,-12.9%,-4.5%,3.3%,15.8
O=C(Nc1nc(-c2ccc(Br)cc2)cs1)c1cccnc1,-2.6,15.2%,0.0%,3.3%,5.7%,-8.6
COc1cc(/C=N/NC(=O)C(=O)/C=C2\NC3(CCCC3)Cc3ccccc32)ccc1O,-3.3,?,-3.3%,4.7%,?,-6.9
Cc1cc(C)n(CCCNC(=O)c2ccc(C)o2)n1,/,-23.2%,/,/,-5.6%,/
O=C(Nc1cccc(-c2ccc(N3CCOCC3)nn2)c1)c1ccc([N+](=O)[O-])cc1,/,9.28µM*,/,/,?,/
C/C(=N/Nc1ccc([N+](=O)[O-])cc1)c1c[nH]c2ccccc12,27.3*,?,6.1%,-75.1%,1.1%,33.7*
COc1cc(OC)c(N2CC(C(=O)NCCC3=CCCCC3)CC2=O)cc1Cl (stereo not given),/,?,/,/,-27.4%,/
O=Cc1c(-c2ccccc2)cc2oc3ccccc3cc1-2,40.2*,171.9%,4.1%,0.2%,/,72.2*
CNc1nc(NCc2ccccc2)c2ccccc2n1,1.7,?,?,-22.4%,1.17µM*,-8.0
SMILES,Cycloheximide cs,Pf growth 96h,FBPA Giardia inh,NS1 function inh,Pf growth 48h,Shiga toxin inh
Cc1ccc2nc(N(CCN(C)C)C(=O)c3ccc4c(c3)OCCO4)sc2c1,34.7*,-17.1%,/,-10.4%,14.9%,64.1
O=C(CCSc1ccc(Cl)c(Cl)c1)NC12CC3CC(CC(C3)C1)C2,27.1*,1.1%,-0.8%,-25.8%,?,77.3
CCOc1ccc(OCCC(=O)OCC(=O)Nc2ccc3c(c2)OCCO3)cc1,/,11.1%,/,/,-2.4%,/
C[C@H](NC(=O)CNC(=O)[C@@H](NC(=O)[C@H](Cc1ccccc1)NC(=O)CNC(=O)CNC[C@@H](N)Cc1ccccc1)[C@@H](C)O)C(=O)N[C@@H](CCCN=C(N)N)C(=O)N[C@@H](CCCCN)C(=O)N[C@@H](CO)C(=O)N[C@@H](C)C(=O)N[C@@H](CCCN=C(N)N)C(=O)N[C@@H](CCCCN)C(N)=O,-2.4,/,4.0%,/,/,-10.4
Oc1ccc(COCc2ccc(F)cc2)c2cccnc12,/,4.15µM*,/,/,2.94µM*,/
COc1cc(/C=N/NC(=O)c2ccc(O)cc2)ccc1OCC(=O)N1CC(C)OC(C)C1 (stereo not given),14.1*,10.8%,1.6%,6.9%,-6.3%,36.9*
COc1ccc(C(c2nnnn2C2CCCC2)N2CCC(C)CC2)c(OC)c1 (stereo not given),-1.9,3.4%,0.0%,-18.2%,11.7µM*,-11.7
CC(=Nc1ccccc1N)c1c(O)n(C)c(=O)n(C)c1=O,23.6*,?,1.3%,-19.9%,123.1%,71.5*
O=C(c1ccc(F)c(S(=O)(=O)N2CCOCC2)c1)N1CCc2ccccc21,-3.8,?,-4.1%,15.5%,16.7%,-3.7
O=C(/C=C1\NC2(CCCC2)Cc2ccccc21)C(=O)N/N=C/c1ccccc1O,23.0*,0.0%,6.5%,?,0.0%,31.4
Cc1c(C(=O)C(=O)NCC2CCCO2)c2ccccc2n1C (stereo not given),6.5,70.7%,-0.7%,/,3.9%,1.4
O=C(NNC(=S)NC1CCCCC1)c1ccccc1Br,8.6,?,/,10.6%,13.1µM*,2.0
CCOc1ccc(CN2C(=O)c3ccccc3Sc3ccc(C(=O)NCc4ccc5c(c4)OCO5)cc32)cc1,4.0,/,/,/,/,1.4
CC(NC(=O)C1CCC(CNS(=O)(=O)c2ccccc2)CC1)c1ccccc1 (stereo not given),-4.4,18.1%,9.3%,-6.0%,-3.3%,-14.6
N/N=C(\Cc1cscn1)c1ccc(O)cc1O,36.3*,0.0%,-12.2%,6.5%,8.5%,80.2*
COc1ccc(-c2ccc(SCC(=O)NC3CCCC3)nn2)cc1OC,27.1*,?,/,10.6%,15.2%,52.1*
COc1ccc(S(=O)(=O)N2CCN(C(=S)NCCc3ccccc3)CC2)cc1,-1.0,?,/,-4.5%,4.15µM*,-2.6
COC(=O)C1CCN(C(=O)CCCOc2ccccc2)CC1,20.4*,-3.5%,1.7%,?,193.5%,42.5*
OC1C=C2CCN3Cc4cc5c(cc4C(C1O)C23)OCO5 (stereo not given),/,/,-13.0%,/,/,/
CCC(C)[C@H](NC(=O)Nc1cccc(Br)c1)C(=O)OC (stereo not given in full),8.4,41.6%,0.6%,1.8%,9.8%,-12.1
CSc1nsc(SC)c1C(=O)Nc1ccc(C(C)(C)C)cc1,9.8,?,-13.8%,9.7%,?,53.2*
O=C1[C@H]2[C@@H](C3CC3)N3C(=O)CN(Cc4ccccn4)C(=O)[C@@]3(Cc3ccccc3)[C@H]2C(=O)N1c1ccccc1,1.2,?,-2.0%,-2.9%,?,-1.4
COCCn1c(C)cc(C(=O)CSc2nnc(-c3cccnc3)n2-c2ccccc2F)c1C,-3.8,-26.8%,-13.2%,5.1%,10.4µM*,18.6
